The whole screen tested about 5,500 compounds, of which about 2,000 (36%) were called active. Roughly 18% stayed inconclusive and do not appear here. Rule as the data show it: active = normalized growth mostly below about 0.91 (no sharp cut-off); inconclusive = no clear call, values can overlap the other calls; inactive = mostly above about 0.92. The list shows a part of the results.
Assay: chemical genetic growth profiling, strain panel (AID 1159580);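 also: tested at 20 µM; growth read once vehicle control cultures reached saturation at 30 °C; 1 = growth at the plate median or of vehicle wells; lower values mean less growth of the strain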
Settings: S. cerevisiae deletion strains, growth OD
[1] = locus YAL021C, strain ccr4, hits give low values
[2] = locus YAL026C, strain drs2, hits give low values
[3] = locus YAL030W, strain snc1, hits give low values
[4] = locus YBL061C, strain skt5, hits give low values
[5] = locus YBR009C, strain hhf1, hits give low values
[6] = locus YBR023C, strain chs3, hits give low values
[7] = locus YBR171W, strain sec66, hits give low values
[8] = locus YBR231C, strain swc5, hits give low values
[9] = locus YBR279W, strain paf1, hits give low values
[10] = locus YCL011C, strain gbp2, hits give low values
[11] = locus YCL016C, strain dcc1, hits give low values
[12] = locus YCL069W, strain vba3, hits give low values
[13] = locus YCR088W, strain abp1, hits give low values
[14] = locus YDL005C, strain med2, hits give low values
[15] = locus YDL040C, strain nat1, hits give low values
[16] = locus YDR001C, strain nth1, hits give low values
[17] = locus YDR069C, strain doa4, hits give low values
[18] = locus YDR137W, strain rgp1, hits give low values
[19] = locus YDR159W, strain sac3, hits give low values
[20] = locus YDR297W, strain sur2, hits give low values
[21] = locus YDR334W, strain swr1, hits give low values
[22] = locus YDR335W, strain msn5, hits give low values
[23] = locus YDR392W, strain spt3, hits give low values
[24] = locus YEL003W, strain gim4, hits give low values
[25] = locus YEL037C, strain rad23, hits give low values
[26] = locus YEL061C, strain CIN8 (second series), hits give low values
[27] = locus YER015W, strain faa2, hits give low values
[28] = locus YER016W, strain bim1, hits give low values
[29] = locus YER111C, strain swi4, hits give low values
[30] = locus YER155C, strain BEM2 (second series), hits give low values
[31] = locus YFR010W, strain ubp6, hits give low values
[32] = locus YGL167C, strain pmr1, hits give low values
[33] = locus YGL173C, strain kem1, hits give low values
[34] = locus YGL227W, strain vid30, hits give low values
[35] = locus YGL240W, strain doc1, hits give low values
[36] = locus YGL253W, strain hxk2, hits give low values
[37] = locus YHR013C, strain ard1, hits give low values
[38] = locus YHR027C, strain rpn1, hits give low values
[39] = locus YHR142W, strain chs7, hits give low values
[40] = locus YJL092W, strain hpr5, hits give low values
[41] = locus YJL095W, strain BCK1 (second series), hits give low values
[42] = locus YJL115W, strain asf1, hits give low values
[43] = locus YJL129C, strain trk1, hits give low values
[44] = locus YJL154C, strain vps35, hits give low values
[45] = locus YJL164C, strain tpk1, hits give low values
[46] = locus YJL166W, strain qcr8, hits give low values
[47] = locus YKL160W, strain elf1, hits give low values
[48] = locus YKR026C, strain gcn3, hits give low values
[49] = locus YKR091W, strain srl3, hits give low values
[50] = locus YLL001W, strain dnm1, hits give low values
[51] = locus YLL026W, hits give low values
[52] = locus YLL041C, strain sdh2, hits give low values
[53] = locus YLR027C, strain aat2, hits give low values
[54] = locus YLR221C, strain rsa3, hits give low values
[55] = locus YLR258W, strain gsy2, hits give low values
[56] = locus YLR262C, strain YPT6 (second series), hits give low values
[57] = locus YLR320W, strain mms22, hits give low values
[58] = locus YLR342W, strain FKS1, hits give low values
[59] = locus YLR357W, strain rsc2, hits give low values
[60] = locus YLR370C, strain arc18, hits give low values
[61] = locus YLR384C, strain iki3, hits give low values
[62] = locus YML120C, strain ndi1, hits give low values
[63] = locus YMR058W, strain fet3, hits give low values
[64] = locus YMR125W, strain sto1, hits give low values
[65] = locus YMR129W, hits give low values
[66] = locus YMR205C, strain PFK2, hits give low values
[67] = locus YMR231W, strain pep5, hits give low values
[68] = locus YNL071W, strain lat1, hits give low values
[69] = locus YNL209W, strain ssb2, hits give low values
[70] = locus YNL248C, strain rpa49, hits give low values
[71] = locus YNL322C, strain KRE1 (second series), hits give low values
[72] = locus YNR049C, strain mso1, hits give low values
[73] = locus YOR001W, strain rrp6, hits give low values
[74] = locus YOR070C, strain gyp1, hits give low values
[75] = locus YOR080W, strain dia2, hits give low values
[76] = locus YOR083W, strain WHI5, hits give low values
[77] = locus YOR106W, strain vam3, hits give low values
[78] = locus YOR265W, strain rbl2, hits give low values
[79] = locus YOR270C, strain vph1, hits give low values
[80] = locus YOR290C, strain snf2, hits give low values
[81] = locus YPL051W, strain arl3, hits give low values
[82] = locus YPL078C, strain atp4, hits give low values
[83] = locus YPL106C, strain sse1, hits give low values
[84] = locus YPL240C, strain hsp82, hits give low values

Measured: normalized growth

CC(=CC1CCC(C)C2CCC(C)=C12)C(=O)O (stereo unspecified)
inactive: [1] 0.948 | [3] 0.93 | [4] 0.931 | [5] 0.958 | [6] 0.929 | [8] 0.923 | [9] 0.95 | [10] 0.986 | [11] 0.927 | [12] 0.956 | [13] 0.938 | [14] 0.953 | [15] 0.935 | [16] 0.943 | [17] 0.931 | [19] 0.888 | locus YDR195W, strain ref2 1.12 | [20] 0.943 | [21] 0.927 | [22] 0.944 | [24] 0.958 | [25] 0.942 | [26] 0.947 | [27] 0.971 | [28] 0.936 | [29] 0.923 | [30] 0.873 | [31] 0.965 | [34] 0.952 | [35] 0.941 | [36] 0.937 | [37] 0.954 | [38] 0.956 | [39] 0.901 | [40] 0.93 | [41] 0.927 | [42] 0.965 | [44] 0.934 | [45] 0.923 | [46] 0.917 | [47] 0.939 | [48] 0.939 | [50] 0.966 | [51] 0.946 | [52] 0.955 | [53] 0.953 | [54] 0.943 | [55] 0.941 | [59] 1.01 | [61] 0.926 | [62] 0.968 | [63] 0.937 | [64] 0.937 | [65] 0.928 | [69] 0.978 | [70] 0.972 | [71] 0.94 | [72] 0.941 | [73] 0.942 | [74] 0.943 | [75] 0.961 | [76] 0.933 | [77] 0.914 | [78] 0.956 | [80] 0.918 | [82] 0.946 | [83] 1.04
active: [2] 0.904 | [7] 0.876 | [18] 0.573 | [23] 0.373 | [32] 0.892 | [33] 0.891 | [43] 0.799 | [49] 0.93 | [56] 0.591 | [57] 0.779 | [58] 0.887 | [60] 0.906 | [66] 0.859 | [67] 0.898 | [68] 0.875 | [79] 0.727 | [81] 0.907 | [84] 0.925

CC(=CC1CCC(C)C2C1=C(C)CC2O)C(=O)O (stereo unspecified)
inactive: [1] 1.01 | [2] 1.04 | [3] 1.01 | [4] 1.02 | [5] 1.01 | [6] 1.02 | [7] 1.02 | [8] 1.02 | [9] 1.02 | [10] 1.02 | [11] 1.01 | locus YCL061C, strain MRC1, hits give low values 1.02 | [12] 1.01 | [13] 1.01 | [14] 1.03 | [15] 1.01 | [16] 1.01 | [17] 1 | [18] 1.04 | [19] 1.04 | locus YDR195W, strain ref2 1.02 | [20] 1.02 | [21] 1.02 | [22] 1.02 | [23] 0.944 | [24] 1.02 | [25] 1.01 | [26] 1.02 | [27] 1.03 | [28] 1.02 | [29] 1.01 | [30] 1.03 | [31] 1.03 | [32] 1.01 | [33] 1.03 | [34] 1.01 | [35] 1.02 | [36] 1.03 | [37] 1.03 | [38] 1.04 | [39] 1.02 | [40] 1.02 | [41] 1.02 | [42] 1.02 | [43] 1.04 | [44] 1.01 | [45] 1.01 | [46] 1.02 | [47] 1 | [48] 1.01 | [49] 1.02 | [50] 1.03 | [51] 1.03 | [52] 1.01 | [53] 1.02 | [54] 1.01 | [55] 1.01 | [56] 1.02 | [57] 1.02 | [58] 1.02 | [59] 0.995 | [60] 0.997 | [61] 1.02 | [62] 1.02 | [63] 1.03 | [64] 0.987 | [65] 1.02 | [66] 1.02 | [67] 1.02 | [68] 1.03 | [69] 1.03 | [70] 1.07 | [71] 1.01 | [72] 1.01 | [73] 1.04 | [74] 1 | [75] 1.02 | [76] 1.01 | [77] 1.01 | [78] 1.02 | [79] 1.07 | [80] 0.989 | [81] 1.03 | [82] 1.01 | [83] 1.03 | [84] 1.02

Source: PubChem BioAssay AID1159580 (chemical genetic matrix, 2015)
